From PubChem BioAssay
An excerpt weighted towards active compounds, which were near 2.3% of everything screened.
CHRM1 antagonist: blocks human M1 muscarinic receptor | P11229 | CHO-K1 hM1, Fluo-8 calcium fluorescence, ACh EC80 antagonist | inhibition, % at 3 µM | actives 1.3% (n = 360,000);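 active means percent inhibition above its own plate's cutoff, namely the mean of that plate's compound wells plus 3 SD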;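 further: peak over basal fluorescence ratio during 140 s after agonist addition; 0% = ACh EC80 plus DMSO and 100% = DMSO alone without agonist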
Target sequence (P11229 whole entry, looked up): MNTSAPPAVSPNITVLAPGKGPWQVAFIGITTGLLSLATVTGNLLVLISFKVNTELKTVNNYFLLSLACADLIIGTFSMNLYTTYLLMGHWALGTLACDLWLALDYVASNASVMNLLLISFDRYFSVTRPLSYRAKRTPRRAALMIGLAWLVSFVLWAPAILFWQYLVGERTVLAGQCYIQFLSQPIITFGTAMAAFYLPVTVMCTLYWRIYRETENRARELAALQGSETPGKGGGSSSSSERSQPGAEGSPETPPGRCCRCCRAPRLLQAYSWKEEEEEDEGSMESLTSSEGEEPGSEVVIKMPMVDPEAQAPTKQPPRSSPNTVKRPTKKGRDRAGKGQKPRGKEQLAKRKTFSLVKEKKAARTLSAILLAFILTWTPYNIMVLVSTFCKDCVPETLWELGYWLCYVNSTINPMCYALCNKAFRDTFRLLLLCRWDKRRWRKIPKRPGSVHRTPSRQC
CHO-K1 Ca antag: nonselective inhibitor or artifact in parental CHO-K1 cells; ATP-induced calcium, Fluo-8 fluorescence; inhibition, % at 3 µM; actives 0.6% (n = 360,000); AID 602250;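 active means inhibition above a per-plate cutoff, the plate's mean sample inhibition plus 3 SD, cut at about 24% in these data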;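 further: 0% = DMSO plus EC80 ATP and 100% = DMSO alone without ATP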
M1 PAM: human CHRM1 positive allosteric modulation; P11229; CHO-K1 hM1, Fluo-8 calcium fluorescence, ACh EC20; 0% = ACh EC20, 100% = maximal ACh; activation, % at 3 µM; actives 0.088% (n = 360,000); AID 588819; in the data active means activation above about 19%, passing the limit was not always enough
M1 ag: human M1 muscarinic receptor agonism | actives 0.33% (n = 360,000) | AID 588814 | activation, % at 3 µM | CHO-K1 hM1, Fluo-8 calcium fluorescence, agonist mode; 0% DMSO, 100% acetylcholine EC100;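 active means activation above the run's mean compound activation plus 3 SD, cut at about 16% in these data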;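 further: peak over basal fluorescence ratio within a 140 s kinetic read after compound addition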
M1 ag parental: M1 agonist counterscreen hit in parental CHO-K1 cells. activation, % at 3 µM. AID 602248. Fluo-8 calcium fluorescence; scaled to maximal ATP response, vehicle zero. actives 0.48% (n = 360,000); in the data active means activation above about 15%;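 further: untransfected CHO-K1 host cells lacking M1 receptor as counterscreen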
M1 PAM parental: counter-screen for M1 PAMs: effect in parental CHO-K1 cells; ATP EC20, Fluo-8 calcium fluorescence; 0% at ATP EC20, 100% at ATP max; activation, % at 3 µM; actives 0.02% (n = 360,000); AID 602247;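 active means activation above the run cutoff, the mean activation of all test compounds plus 3 SD, cut at about 40% in these data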;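 further: peak over basal fluorescence ratio in a 140 s read after ATP addition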
Numbers without * were called inactive; . = not tested or not shown.

SMILES	CHRM1 antagonist	CHO-K1 Ca antag	M1 PAM	M1 ag	M1 ag parental	M1 PAM parental
CCOC(=O)N1CCN(C(=O)c2cc(Cl)c(Cl)cc2C(=O)O)CC1	-7.8	-18.3	4.6	31.6*	0.0	21.7
NS(=O)(=O)c1ccc(CCNC(=O)COC(=O)/C=C/c2ccc(Cl)cc2)cc1	5.7	-8.4	-2.8	-5.9	8.9	18.4
Cn1c(=O)c2c(nc(CN3CCN(CCO)CC3)n2Cc2ccccc2Cl)n(C)c1=O	3.8	-2.8	0.4	-6.6	0.0	-3.3
Cc1ccc(-n2c(O)c(C=NCc3ccccn3)c3ccccc3c2=O)cc1	2.1	3.9	4.6	-8.3	0.1	8.0
COc1cccc(Nc2ncnc3ccccc23)c1	14.2	-3.5	-8.3	-5.5	0.7	-15.6
COc1ccc(Cn2cc(CN(C)C3CN(Cc4cn(Cc5ccc(OC)cc5)nn4)S(=O)(=O)C3)nn2)cc1 (stereo unspecified)	.	-10.0	.	.	1.9	13.7
Cc1ncc(CN2CCCCC2C(=O)Nc2ccc(Oc3ccccc3)nc2)cn1 (stereo unspecified)	9.6	6.6	-5.1	-5.5	0.2	-21.8
N#Cc1cccc2cccc(S(=O)(=O)N3CCOCC3)c12	2.8	26.1*	4.1	-3.5	4.4	-12.1
Cc1ccc(/C=C2\SC(=S)N(/N=C/c3cc([N+](=O)[O-])ccc3O)C2=O)o1	1.7	3.4	-2.6	-3.6	4.7	3.8
O=C(N/N=C/c1ccc(Cl)cc1)c1ccc2nc[nH]c2c1	29.1*	4.8	-13.6	0.2	4.7	-4.2
Cc1ccc(OCC(=O)Nc2ccc3c(c2)OCO3)c([N+](=O)[O-])n1	-6.6	-0.6	3.5	-8.0	0.8	19.8
O=C1C(=C(c2ccccc2)N2CCOCC2)Cc2ccccc21	-13.1	-17.6	5.5	-4.4	0.8	33.0
COc1ccccc1CN1CCC(CNS(=O)(=O)c2cc(-c3cc(C)no3)ccc2C)CC1	66.2*	-23.4	-24.4	-2.7	6.4	7.3
CCOc1ccc(-n2c(-c3ccc(Br)cc3)c[n+]3c2CCCCC3)cc1	29.7*	1.5	-26.8	-12.2	0.5	2.9
CCCCCCCc1c(O)nc(SCCN(C)C)[nH]c1=O	-2.7	-11.7	3.2	-3.4	0.1	12.1
Cc1cc(C)c(C)c(OCCCCN(C)Cc2ccccc2)c1	64.5*	-4.3	-29.3	-6.5	3.1	24.0
CN(C)CCC#CC(O)(c1ccccc1)c1ccccc1	65.0*	1.9	-24.9	-8.2	10.2	20.2
CC1CCN(CC(=O)Nc2ccccc2-c2ccccc2)CC1	32.5*	-17.3	-33.6	-11.5	-1.2	-11.3
CCOC(=O)c1csc(-c2snnc2C)n1	-9.7	-0.1	3.3	2.6	16.7*	9.5
Cc1cc(Cl)ccc1NC(=S)NCCc1ccc(Cl)cc1	21.7	25.5*	-10.8	-2.5	1.8	-8.9
O=C1NC(=S)NC1=Cc1ccccc1O	5.5	23.1	-7.9	18.7*	17.4*	-16.7
CCOC(=O)C(=O)C1=C(N2CCOCC2)/C(=C\c2cccc([N+](=O)[O-])c2)CC1	-8.8	-6.8	2.2	-4.3	0.2	14.3
COc1ccc(C2=C(c3ccc(OC)c(OC)c3)CN3CCCCC3C2)cc1 (stereo unspecified)	3.9	-10.2	-3.1	-9.6	0.3	-5.7
COc1ccc(-c2oc(=O)c3cc(OC)c(OC)cc3c2C#C[C@]2(O)CC[C@H]3[C@@H]4CCc5cc(OC)ccc5[C@H]4CC[C@@]32C)cc1	-5.9	-16.6	7.2	-1.4	0.9	4.5
CC1(C)N=C(N)N=C(N)N1c1ccc(Oc2ccc(Cl)cc2)c(Cl)c1	54.9*	-11.6	-27.3	-9.3	1.8	13.7
SMILES	CHRM1 antagonist	CHO-K1 Ca antag	M1 PAM	M1 ag	M1 ag parental	M1 PAM parental
CCC(C)c1ccc(NC(=S)NCc2ccccc2OC)cc1 (stereo unspecified)	3.1	-5.3	-3.3	-5.5	2.2	14.0
CCCCC#Cc1cncc(C(=O)NN)c1	-6.4	-2.4	4.1	3.9	18.9*	12.0
CC1=C(C(=O)N2CCOCC2)CC(CC(=O)NC2CCCCC2)C(=O)N1Cc1ccccc1 (stereo unspecified)	1.0	0.1	0.7	-1.1	-0.1	0.3
O=[N+]([O-])c1ccc(NNS(=O)(=O)c2cc(Cl)ccc2Cl)nc1	-10.9	-10.8	8.1	-0.7	2.0	-8.3
CCCCN1C(=O)C(CC(=O)NC2CCCCC2)CC(C(=O)N(CC)CC)=C1C (stereo unspecified)	3.6	0.4	-0.6	-3.1	-0.1	8.1
CN(Cc1ccccc1)S(=O)(=O)c1ccc(N2CCCC2=O)cc1	4.3	22.7	-0.6	1.5	15.5*	1.2
CCn1nc(C(=O)NCCc2ccc3c(c2)OCCO3)c2ccccc2c1=O	10.9	1.6	-14.7	-2.6	0.6	-11.8
CCOC(=O)N1CCC(N2CCN(C3CCCC3)C(CCO)C2)CC1 (stereo unspecified)	46.9*	-6.0	-35.4	-13.2	1.5	25.9
COc1cccc(C(=O)Nc2ccccc2N2CCOCC2)c1	-11.5	67.7*	9.2	-2.5	90.8*	2.9
Cc1ccc([C@@H]2[C@@H]3C(=O)N(c4ccccc4)C(=O)[C@@H]3[C@]3(C)C(=O)N(Cc4ccc(-c5ccccc5)cc4)CC(=O)N23)o1	9.8	-2.6	-1.5	-0.6	0.5	-1.7
CCN1CCN(c2ccc(S(=O)(=O)N3CCCCC3)cc2NC(=O)Cc2ccccc2)CC1	4.1	6.9	1.0	-6.3	0.6	-26.4
NN(Cc1ccccc1)C(=S)Nc1ccc(Cl)c(Cl)c1	4.7	-7.9	-5.6	-5.5	-0.1	-16.1
CC(NC(=O)CN(c1cccc(C(F)(F)F)c1)S(C)(=O)=O)c1ccccc1 (stereo unspecified)	-15.4	-8.9	5.5	7.2	3.2	13.6
O=C(NCCn1cc(SCC(=O)N2CCOCC2)c2ccccc21)c1c(F)cccc1F	-1.1	-1.5	-4.0	-1.7	2.7	4.1
CCNC(=S)N/N=C(\C)c1cccc([N+](=O)[O-])c1	1.4	-3.0	0.8	-7.3	0.3	13.5
CCCCn1c(Cc2ccccc2)n[nH]c1=S	85.7*	4.5	-20.4	-5.2	-0.3	-6.3
Cc1cc(C(=O)Nc2cccc3c2O[C@H](CN(C)CC2CC2)[C@@H](C)CN([C@H](C)CO)C3=O)n(C)n1	-5.8	-28.1	6.8	5.1	9.9	56.1*
COC(=O)c1ccccc1NC1CC(=O)N(c2c(C)cccc2C)C1=O (stereo unspecified)	8.5	-1.8	0.3	0.0	1.0	13.9
CC(=O)Nc1ccc(OCC(O)CN2CCN(S(=O)(=O)c3ccc(NC(C)=O)cc3)CC2)cc1 (stereo unspecified)	-5.4	-11.2	2.6	-5.1	0.4	12.8
CCCOC(=O)c1cccc(Nc2nc(-c3cccnc3)nc3ccccc23)c1	34.4*	0.9	-18.2	-4.8	3.8	6.7
O=C(Nc1ccn(Cc2ccccc2F)n1)c1ccc(COc2ccc(Br)cc2)cc1	32.9*	9.7	-21.1	1.7	7.9	-8.3
O=C(O)c1ccccc1C(=O)Nc1ccc(S(=O)(=O)NC2CCCCC2)cc1	2.9	-1.5	-2.4	-14.6	1.3	4.6
c1ccc(Oc2cccc(OCCCCN3CCCC3)c2)cc1	39.5*	-3.6	-28.2	-10.5	3.0	19.3
